IL-1B inflam inh = inflammasome signaling inhibition, IL-1 beta readout. THP-1 LPS/ATP IL-1B secretion, AlphaLISA, 16 h; active compounds read low. activity change, % at 57.5 µM. 360,000 compounds, 4.7% hits. AID 743279; in the data active = activity change below about -50%; inconclusive = mostly about -30% to -49%
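Secreted IL-1B measured by AlphaLISA bead assay after 16 h compound exposure of THP-1 cells; compounds (final up to 57.5 uM) added 1 h before LPS (250 ng/mL) and ATP (1.25 mM) stimulation; lower signal means less secretion.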
12-LOX inh = blocks human arachidonate 12S-lipoxygenase. P18054. 580,000 compounds, 1.1% hits. AID 1671190. Potency, µM (highest dose often 108 µM), for the others: at the top dose activity change, negative = inhibition, actives largely listed as inhibitors. purified 12hLO, xylenol orange hydroperoxide absorbance; note: potency is the fitted concentration of half-maximal effect
Target sequence (P18054 whole entry, looked up): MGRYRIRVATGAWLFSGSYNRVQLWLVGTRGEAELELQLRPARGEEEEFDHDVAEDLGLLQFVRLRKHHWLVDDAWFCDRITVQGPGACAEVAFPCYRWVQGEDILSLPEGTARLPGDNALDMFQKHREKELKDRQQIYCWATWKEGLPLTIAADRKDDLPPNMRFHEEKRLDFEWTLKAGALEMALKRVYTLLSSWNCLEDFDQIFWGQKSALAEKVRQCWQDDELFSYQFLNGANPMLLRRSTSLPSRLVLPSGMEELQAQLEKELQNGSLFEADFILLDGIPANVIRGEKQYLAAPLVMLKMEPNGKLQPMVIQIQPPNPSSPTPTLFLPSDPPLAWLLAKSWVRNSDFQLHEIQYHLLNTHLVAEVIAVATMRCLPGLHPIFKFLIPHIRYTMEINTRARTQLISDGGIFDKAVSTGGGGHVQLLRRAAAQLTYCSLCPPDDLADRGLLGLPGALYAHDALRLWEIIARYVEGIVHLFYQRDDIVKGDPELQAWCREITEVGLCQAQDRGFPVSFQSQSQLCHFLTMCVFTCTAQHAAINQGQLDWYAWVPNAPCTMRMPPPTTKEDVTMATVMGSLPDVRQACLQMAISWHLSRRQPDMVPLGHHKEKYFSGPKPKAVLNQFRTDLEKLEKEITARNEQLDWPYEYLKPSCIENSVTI
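Hydroperoxide product was detected by ferrous iron/xylenol orange as the 573 to 405 nm absorbance ratio. Arachidonic acid at 40 uM (final) was turned over for 30 min at room temperature by 150 nM human 12hLO, pH 7.0 Hepes buffer, after 15 min compound preincubation.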
TDP1 cell CPT = DT40-hTDP1 cell growth loss with CPT. chicken DT40 Tdp1-/-;hTDP1 cells + 20 nM CPT, ATP luminescence, 48 h. Potency, µM (series often up to 46.2 µM), for inactives: top-dose activity change, negative = growth inhibition, most hits filed as inhibitors. 420,000 compounds, 12% hits; note: potency is the fitted concentration of half-maximal effect; nearly all actives have a fitted effect of over 55% in size
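Chicken DT40 Tdp1-/- cells stably complemented with human TDP1 were seeded at 400 cells/well in medium containing 20 nM camptothecin, exposed to pin-transferred compounds, and grown at 37 °C for at least 48 hr. Viability was read as ATP luminescence.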
HT1080 IDH1KD tx = kills HT-1080 cells with IDH1 knockdown. 360,000 compounds, 2% hits. Potency, µM (doses to about 46.1 µM), inactives show top-dose activity, negative = toxicity, most hits filed as cytotoxic. HT-1080 IDH1 knockdown viability, ATP luminescence, 48 h;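 note: potency is the fitted concentration of half-maximal effect; 0% = DMSO wells and -100% = cell-free medium wells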
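IDH1KD HT-1080 cells, 750/well, RPMI + 5% FBS; compound pinned after 2 h settling; 48 h, 37 °C; CellTiter-Glo luminescence; % activity normalised to DMSO and no-cell wells; curves fitted, classed by r2 and efficacy.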
HT1080-NT tox = kills 2HG-producing HT-1080-NT fibrosarcoma cells; HT-1080-NT fibrosarcoma viability, CellTiter-Glo ATP luminescence, 48 h; Potency, µM (top dose mostly 46.1 µM), for inactives: at the highest dose activity, negative = less viability, hits mostly cytotoxic; 360,000 compounds, 1.6% hits;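 note: NT is the 2HG producing partner of a matched IDH1 knockdown line; potency is the fitted concentration of half-maximal effect; 0% = DMSO-treated cells and -100% = media-only wells without cells; nearly all actives have a fitted effect of over 55% in size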
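Luminescent CellTiter-Glo readout after 48 hours of compound exposure at 37 degrees C defined viability of HT-1080-NT cells. Activity was normalized to DMSO wells and cell-free media wells; concentration-response curves were fitted and assigned curve classes.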
DT40 TDP1 no CPT = qHTS for Inhibitors of human tyrosyl-DNA phosphodiesterase 1 (TDP1): qHTS in cells in absence of CPT. DT40 Tdp1-/- hTDP1 cells, no CPT, ATP luminescence, 48 h. Potency, µM (top dose mostly 46.2 µM), for the others: top-dose activity change, negative = growth inhibition, most hits filed as inhibitors. 420,000 compounds, 15% hits. AID 686978, 2013; note: potency is the fitted concentration of half-maximal effect; nearly all actives have a fitted effect of over 55% in size
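Chicken DT40 Tdp1-/- cells stably complemented with human TDP1 were seeded at 400 cells/well with DMSO in place of 20 nM camptothecin. After compound pinning, cells grew at least 48 hr at 37 °C; viability read by CellTiter-Glo luminescence.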
Active calls of the source: *; ? = inconclusive; . = not tested or not shown. The entries come from a sample that favours hits as a whole. Unless noted, calls come from the whole dose curve; as a rule, active = well fitted curve in the direction sought with a large enough effect; inconclusive = small, poorly fitted or top-dose-only effect, or another doubt; inactive = no such curve, though single readings can be large; an effect the other way counts as inactive or inconclusive. Unless noted, % is set by controls: 0 for no effect and ±100 for the full control effect.

SMILES	IL-1B inflam inh	12-LOX inh	TDP1 cell CPT	HT1080 IDH1KD tx	HT1080-NT tox	DT40 TDP1 no CPT
Cc1cc(NC(=O)Cn2ccn3nc(-c4ccc(Cl)cc4)cc3c2=O)ccc1Br	.	3%	.	.	.	.
CC(NS(=O)(=O)Cc1ccc(F)cc1)c1cccs1 (stereo unspecified)	.	-5%	.	.	.	.
CCn1c(COc2ccc(C)cc2)nc2ccccc21	-76*	1%	?	-19%	-7%	?
Cc1cc(-c2cn3ccccc3n2)c(C)n1-c1ccccc1	-11	?	?	?	?	16µM*
OCCNc1nc(-c2ccccc2)nc2ccccc12	?	-13%	15%	-13%	3%	-21%
Cc1ccc(N(C(C)C(=O)Nc2cc(Cl)ccc2Oc2ccccc2)S(C)(=O)=O)cc1 (stereo unspecified)	-69*	-4%	?	-5%	?	?
CC(=O)N1CCN(S(=O)(=O)c2cccc(C(=O)NC3CC3)c2)CC1	5	93%	23%	-5%	-2%	1%
COc1cc(CNc2ccc3[nH]c(=O)[nH]c3c2)cc(Cl)c1OCc1ccccc1F	.	-13%	12µM*	.	.	8.2µM*
O=C(CCCOc1ccccc1)N1CCCC2(CCC(=O)N(CC3CC3)C2)C1 (stereo unspecified)	.	23%	.	.	.	.
COc1ccccc1NC(=O)c1cnc(Nc2ccc(C)c(Cl)c2)c2ccccc12	.	-23%	.	.	.	.
CCn1c(SCC(=O)N2CCc3ccccc3C2)nc2c1c(=O)n(C)c(=O)n2C	51	0%	23µM*	3%	14%	-26%
N#Cc1ccc(CNc2ccccc2I)cc1	.	-4%	.	.	.	.
Cc1ccc(NC(=O)[C@H](Cc2ccccc2)n2cnnn2)cc1	.	2%	.	.	.	.
Cc1ccc(-c2nc3ccccc3s2)cc1S(=O)(=O)N1CCOCC1	0	2%	?	18µM*	-40%	?
CC(=O)c1ccccc1C(=O)NCC1Cc2cccc(-c3cccnc3)c2O1 (stereo unspecified)	.	1%	?	.	.	?
COc1cc(CNC2CCCC2)cc(Cl)c1OCc1ccccc1F	-76*	-29%	16µM*	13µM*	?	13µM*
O=C(NC(=O)c1ccccc1)Nc1ccc(-n2nc(C(F)(F)F)cc2C(F)(F)F)cc1	.	5%	8%	.	.	1%
O=C(CSc1nn(-c2ccc(F)cc2)c(=S)s1)NCC1CCCO1 (stereo unspecified)	-5	11%	-20%	-11%	-1%	-19%
COc1ccc(CCNC(=O)c2cc3ccccc3oc2=O)cc1	1	1%	10%	8%	6%	3%
CNc1n[nH]c(=S)s1	20	22µM*	5%	20%	12%	-10%
Cc1ccc(C(=O)Nc2ccc3nc(SCC(=O)N4CCc5ccccc54)sc3c2)cc1	.	-5%	?	.	.	?
CC(=NNC(=O)c1ccncc1)c1ccccc1Cl	12	20%	8%	-2%	3%	7%
COc1cccc(/C=C(/C(=O)OCC(=O)NC2CCCC(C)C2C)c2ccccc2)c1 (stereo unspecified)	-65*	6%	?	?	?	21µM*
CC[C@H]1c2[nH]c3ccc(C(C)C)cc3c2[C@@H]2CCN3C(=O)CCC[C@H]1[C@H]23	-13	?	10µM*	2%	4%	10µM*
COc1cc(N(C)C)ccc1C=c1c2ccccc2n2c1cc(-c1ccccc1)[n+]2C	-100*	?	0.52µM*	12µM*	?	0.37µM*
SMILES	IL-1B inflam inh	12-LOX inh	TDP1 cell CPT	HT1080 IDH1KD tx	HT1080-NT tox	DT40 TDP1 no CPT
CC(C)c1nc2c(c(-c3ccc(O)cc3)n1)CCN(CC1CCCCC1)CC2	.	11%	.	.	.	.
Cc1nc(CNC(=O)c2csc(-c3ccc(C(F)(F)F)cc3)n2)no1	.	18%	.	.	.	.
S=C(NCc1ccccc1)Nc1cccc2ccccc12	0	45µM*	18µM*	-9%	-21%	18µM*
CN1CCN(C(=O)c2ccccc2Nc2ccc(SC(F)F)cc2)CC1	-18	?	?	3%	0%	16µM*
COCC(=O)N/N=C/c1c(C)[nH]n(-c2ccccc2)c1=O	-9	-23%	18µM*	-19%	-4%	16µM*
c1cncc(-c2nc(NCCN3CCOCC3)c3ccccc3n2)c1	.	-28%	-7%	.	.	?
CCOC(=O)c1cc2c(=O)n3cccc(C)c3nc2n(Cc2ccco2)c1=NC(=O)c1ccccc1	15	?	29µM*	9%	4%	?
CCCN1CCC(CC(=O)N2CCCC(N3CCN(c4ccc(F)cc4)CC3)C2)CC1 (stereo unspecified)	.	44%	.	.	.	.
Fc1ccc(Sc2nc(-c3ccccc3)nnc2C(F)(F)F)cc1	-120*	0%	5.8µM*	23µM*	23µM*	13µM*
CC(C)[Si]1(C(C)C)OCC2OC(n3cnc4c(N)ncnc43)C(N)C2O[Si](C(C)C)(C(C)C)O1 (stereo unspecified)	?	-7%	13µM*	?	-18%	12µM*
CCOc1ccc(CNC(=O)C2CCCN(S(=O)(=O)N3CCC(C)CC3)C2)cc1OC (stereo unspecified)	-14	10%	?	-1%	0%	?
CCCCC1=CC2=CC(=O)C(C)(OC(=O)CC)C(=O)C2=CN1Cc1ccc2c(c1)OCO2 (stereo unspecified)	35	-60%	?	1%	-26%	15µM*
Cc1c(-c2ccccc2)nc2ccccc2c1C(=O)NC(C)C	.	4%	.	.	.	.
Cc1ccc(CNc2ccc3nnc(C4CCC4)n3n2)o1	.	14%	.	.	.	.
COCCOC(=O)C1=C(C)NC(SCC(=O)NC(C)(C)C)=C(C#N)C1c1ccco1 (stereo unspecified)	-3	43%	26µM*	-3%	-1%	23µM*
Cc1ccc2c(c1)-c1c(c(C(=O)N3CCN(c4cc(C)ccc4C)CC3)nn1C)CS2	.	-5%	?	.	.	15µM*
COc1cccc(/C=C/c2nc3cc(C)c(C)cc3s2)c1OC	.	-5%	.	.	.	.
CCOC(=O)c1ccc(CN(Cc2ccccc2C)S(=O)(=O)c2ccc(F)c(C(=O)Nc3cccc(OC)c3)c2)cc1	.	8%	0%	.	.	-16%
C[C@H](CO)N1C[C@H](C)[C@@H](CN(C)S(=O)(=O)c2ccccc2)Oc2ccc(NC(=O)CCC(F)(F)F)cc2C1=O	-16	-4%	21µM*	13%	4%	-30%
Cn1c(=O)c2c(nc(SCc3nc(N)nc(N4CCCCC4)n3)n2C)n(C)c1=O	0	11%	21µM*	2%	8%	23µM*
